This is a sample that favours compounds with a hit; in the whole collection about 6.9% have one here.
VDR inh = Inhibitors of the vitamin D receptor (VDR): qHTS. Vitamin D3 receptor (Homo sapiens), P11473. VDR-SRC2-3 peptide fluorescence polarization, 2 h. Potency, µM, most hits filed as inhibitors. actives 0.93% (n = 400,000). AID 504847, 2011
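Inhibition of the VDR/SRC2-3 peptide interaction is quantified by fluorescence polarization. Compounds (23 nl, pintool) incubate with the reagents for 2 hours at ambient room temperature.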
BAZ2B block = qHTS Assay for Inhibitors of BAZ2B | AlphaScreen BAZ2B-H3K14Ac peptide displacement | actives 4.4% (n = 360,000) | Potency, µM (top dose mostly 114 µM), most hits filed as inhibitors | AID 504333, 2011; note: nearly all actives have a fitted effect of over 60% in size
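BAZ2B 50 nM plus b-H3(5-23)K14Ac 50 nM, PBS pH 7.4/0.01% Tween-20, 30 min RT; compound added (max 110 uM), 30 min RT; streptavidin donor/Ni-chelate acceptor beads 10 ug/mL final, 20 min dark; AlphaScreen read.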
HP1b chromo inh = HTS for Inhibitors of HP1-beta Chromodomain Interactions with Methylated Histone Tails; AlphaScreen HP1-beta / biotin-H3K9me3 peptide binding; Potency, µM (series often up to 114 µM), hits mostly inhibitors; actives 0.56% (n = 390,000); AID 540317, 2011; note: nearly all actives have a fitted effect of over 70% in size
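HP1-beta protein (50 nM final) preincubated 30 min at room temperature with biotinylated H3(1-18)K9me3 peptide (50 nM) in PBS pH 7.4, 0.01% Tween-20, then compound added for 30 min. AlphaScreen streptavidin donor/nickel chelate acceptor beads (10 ug/mL final), 30 min dark, luminescence read.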
PLK1 PBD block = qHTS for Inhibitors of PLK1-PDB (polo-like kinase 1 - polo-box domain): Primary Screen | Serine/threonine-protein kinase PLK1 (Homo sapiens), P53350 | Plk1 PBD binding of FITC phosphopeptide, fluorescence polarization | Potency, µM, hits mostly inhibitors | actives 2.8% (n = 360,000) | AID 720504, 2013; note: series mostly up to about 57 µM; nearly all actives have a fitted effect of over 65% in size
Target sequence (P53350 whole entry, looked up, the tested form may be a part): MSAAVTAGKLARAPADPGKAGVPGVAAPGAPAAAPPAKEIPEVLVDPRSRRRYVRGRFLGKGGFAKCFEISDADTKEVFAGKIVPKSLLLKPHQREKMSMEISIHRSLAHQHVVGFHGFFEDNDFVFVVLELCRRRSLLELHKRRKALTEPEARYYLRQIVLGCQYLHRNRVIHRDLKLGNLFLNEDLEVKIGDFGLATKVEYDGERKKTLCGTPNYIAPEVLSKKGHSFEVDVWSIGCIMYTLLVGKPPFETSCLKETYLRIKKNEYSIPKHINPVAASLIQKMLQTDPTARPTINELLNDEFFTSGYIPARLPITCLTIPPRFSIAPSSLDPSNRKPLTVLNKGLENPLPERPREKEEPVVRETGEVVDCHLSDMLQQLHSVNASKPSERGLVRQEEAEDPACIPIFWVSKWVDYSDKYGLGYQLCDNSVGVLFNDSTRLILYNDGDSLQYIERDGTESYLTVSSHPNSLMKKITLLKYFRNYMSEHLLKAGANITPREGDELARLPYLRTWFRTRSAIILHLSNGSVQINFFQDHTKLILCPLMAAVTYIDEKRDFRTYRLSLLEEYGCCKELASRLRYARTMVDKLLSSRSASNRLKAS
L3MBTL1 inh = qHTS Assay for the Inhibitors of L3MBTL1; Lethal(3)malignant brain tumor-like protein 1 (Homo sapiens), Q9Y468; AlphaScreen L3MBTL1–H3K9me1 peptide binding; Potency, µM (titrated, usually from 57.1 µM), most hits filed as inhibitors; actives 0.66% (n = 230,000); note: nearly all actives have a fitted effect of over 60% in size
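Read-out is AlphaScreen signal from streptavidin donor and nickel chelate acceptor beads (10 ug/mL final each) bridging L3MBTL1 (50 nM) and biotinylated K9-monomethylated H3(1-15) peptide (75 nM), after 30 min compound exposure at room temperature.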
JMJD2A Tudor = qHTS Assay for Inhibitors of JMJD2A-Tudor Domain; AlphaScreen JMJD2A-Tudor / H3K4me3 peptide binding; Potency, µM (top dose mostly 114 µM), hits mostly inhibitors; actives 4.4% (n = 390,000); AID 504339, 2011; note: nearly all actives have a fitted effect of over 50% in size
Hits are given with their value; - = inactive; ? = inconclusive; . = no result given; [ ] = remark or other dose. Calls come from the whole dose curve; as a rule, active = well fitted curve in the direction sought with a large enough effect; inconclusive = small, poorly fitted or top-dose-only effect, or another doubt; inactive = no such curve, though single readings can be large; an effect the other way counts as inactive or inconclusive.

SMILES | VDR inh | BAZ2B block | HP1b chromo inh | PLK1 PBD block | L3MBTL1 inh | JMJD2A Tudor
O=C(Nc1nccs1)c1cc(-c2ccco2)nc2ccccc12 | - | 50.1µM | - | - | 14.1µM | -
Cc1c(NC(=O)C(C)(C)Oc2ccc(Cl)cc2)cccc1-c1nc2ccccc2o1 | - | - | - | . | . | -
O=C(CNC(=O)C1CCCC1)OC(C(=O)Nc1cc(C(F)(F)F)ccc1Cl)c1ccccc1 (stereo not drawn) | . | . | . | . | . | -
O=C(N/N=C/C(Cl)=C/c1ccc([N+](=O)[O-])cc1)C(=O)Nc1ccc(C(=O)O)cc1 | ? | ? | ? | 30µM | - | -[11.4 µM]
CO[C@H]1/C=C/O[C@@]2(C)Oc3c(C)c(O)c4c(O)c(c(C=NN5CCN(C)CC5)c(O)c4c3C2=O)NC(=O)/C(C)=C\C=C\[C@H](C)[C@H](O)[C@@H](C)[C@@H](O)[C@@H](C)[C@H](OC(C)=O)[C@@H]1C | - | ? | ? | - | - | -
C#CCOCCOCCOCCNc1nc(N2CCN(C(=O)CCCCCCCCCCNC(=O)[C@@H](CCSC)n3cc(CCO)nn3)CC2)nc(N2CCN(C(=O)CCCCCCCCCCNC(=O)[C@H]([C@@H](C)CC)n3cc(CCCCN=C(N)N)nn3)CC2)n1 | - | 50µM | ? | - | - | 40µM
CC(/C=C1\SC(=S)N(NS(=O)(=O)c2ccc(C)cc2)C1=O)=C\c1ccccc1 | ? | 35µM | - | 19µM | - | 56µM
CCOC(=O)c1c(N)sc(C(=O)OCCOC)c1C | 79µM | - | ? | 9.5µM | - | -
CCOC(=O)c1c(C)[nH]c(C)c1S(=O)(=O)N1CCCC(C(=O)N2CCN(c3ccccc3)CC2)C1 (stereo not drawn) | - | ? | - | . | . | -
COc1ccc(/C=C\c2onc(C)c2S(=O)(=O)N2CCC(C(=O)Nc3ccc(F)cc3F)CC2)cc1 | - | . | - | . | . | -
NC(=O)c1cc(S(=O)(=O)N2CCc3ccccc3C2)cs1 | ? | - | - | 21.2µM | . | ?
CCOC(=O)C(=CNc1ccc(N2CCCCC2)c(S(=O)(=O)Nc2ccccc2OC)c1)C(=O)OCC | ? | . | ? | 11µM | . | ?
Cc1ccc(NC(=O)Cn2nnc(C(=O)NCCc3ccccc3)c2N)cc1C | - | - | - | . | . | -
Cc1onc(-c2c(Cl)cccc2Cl)c1C(=O)NNc1ccccc1 | ? | ? | - | - | - | 79µM
CC(C)c1cccc(C(C)C)c1NC(=O)CNCC(O)c1ccccc1 (stereo not drawn) | - | 50µM | - | - | . | 56µM
COc1ccc(CN(CC(=O)NCc2ccccc2)C(=O)CCC(=O)Nc2ccccn2)cc1 | - | - | - | - | . | -
CC1=C(c2ccc(Cl)cc2)S(=O)(=O)NC1=NCCCN1CCN(c2cc(C)ccc2C)CC1 | - | - | - | . | . | 15.8µM
Cc1ccc(S(=O)(=O)Nc2cccc(Oc3cnccn3)c2)cc1 | - | - | - | 27µM | - | ?
CCOC(=O)Nc1c(C)n(C)n(-c2ccccc2)c1=O | - | - | - | - | - | -
CCOC(=O)c1ccc(-c2c(-c3ccccc3OC)sc3ccc(OC)cc23)cc1F | - | . | - | - | - | -
O=[N+]([O-])c1cccc(C=NNc2ccccc2)c1 | - | . | ? | - | . | 40µM
Cc1cc2c(s1)c1cnn(Cc3ccc(Cl)c(Cl)c3)c(=O)c1n2C | . | . | . | . | . | -
CCOc1cc(-c2nn3cnnc3s2)cc(OCC)c1OCC | ? | - | - | 3.8µM | - | 18µM
CCc1nnc(NC(=O)c2cc(-c3ccc(C)o3)nc3ccccc23)s1 | - | - | - | ? | - | 89.1µM
Cc1ccc(C(=O)Nc2ccccc2C(=O)OCc2cc(=O)n3nc(C4CC4)sc3n2)cc1 | - | - | - | . | . | -
SMILES | VDR inh | BAZ2B block | HP1b chromo inh | PLK1 PBD block | L3MBTL1 inh | JMJD2A Tudor
Cn1c(N)c(C(=O)COC(=O)C2(c3ccc(Cl)cc3)CCCC2)c(=O)n(C)c1=O | - | - | - | 3µM | . | 3.2µM
CCN1CCN(C(=O)Nc2ccccc2OC)CC1 | - | 28µM | ? | - | 40µM | 2.2µM
CCc1ccc(/C=C2/Sc3ccccc3N(CC(=O)NCCCN3CCOCC3)C2=O)cc1 | - | 35µM | - | - | . | ?
C[C@@H]1CN([C@@H](C)CO)C(=O)CCCn2nncc2CO[C@H]1CN(C)S(=O)(=O)c1ccccc1F | . | . | . | - | . | .
CCOc1cc(C(N)=O)cc(OCC)c1OCC | - | - | - | - | - | -
CC/C(=N/N=C(/CC)c1ccc(O)cc1)c1ccc(O)cc1 | - | . | - | - | . | ?
COc1ccc(OC)c(CN2CCN(C(=O)CN3C(=O)NC4(CCCC4)C3=O)CC2)c1 | - | - | - | - | - | -

Screens as filed in PubChem.
